The record followed here is PubChem BioAssay.

Activity calls are given as the source filed them. Unless noted, how the calls were made is not given here.

Test [1] is described as follows: compounds binding Alexa647 anti-His antibody – biochemical, small-molecule microarray, 635 nm fluorescence, artefact control for SMM control protein annotation, primary screen (AID 1128).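 Further: score merges feature fluorescence with signal-to-noise for each printed compound spot.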 Particulars: higher = more signal.
Test [2] has as its system Human papillomavirus type 1a E7 protein (residues 1-88). Nature of the test: HPV1a E7 small-molecule binders, primary screen, biochemical, small-molecule microarray, residues 1-88, 635 nm (AID 1129). The note with it: small-molecule microarray binding, fluorescence 635 nm; higher = more signal.
In test [3] the target is Focal adhesion kinase 1 (Homo sapiens) (UniProt Q05397). Nature of the test: PTK2 protein binding on printed compound slides – biochemical, small-molecule microarray, 635/667 nm fluorescence, BSA, DTT, primary screen (AID 1130).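 Further: composite of spot emission at 667 nm and signal to noise over triplicate slides.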 The note with it: 635 nm fluorescence, higher = more signal.
In test [4] the test system is Fibrinogen (Alexa647-labelled). Nature of the test: Alexa647-fibrinogen binding to printed small molecules – biochemical, small-molecule microarray, 635/667 nm fluorescence, artefact control for SMM control-protein annotation, profiling panel (AID 1131).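 Further: z-score merges 667 nm fluorescence with per-spot signal-to-noise over triplicate slides.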 The note with it: fibrinogen-A647 binding fluorescence, higher = more signal.
For test [5], the target named is Follistatin (Homo sapiens) (UniProt P19883). In words: FST protein binding to printed compounds – biochemical, small-molecule microarray, 635/667 nm fluorescence, primary screen (AID 1132). Particulars: 635 nm fluorescence, higher = more signal.
In test [6] the target is Fibroblast growth factor 2 (Homo sapiens) (UniProt P09038). In words: basic fibroblast growth factor binding to printed compounds – biochemical, small-molecule microarray, 635/667 nm fluorescence, primary screen (AID 1133). Particulars: FGF2, fluorescence 635/667, higher = more signal.
Test [7] can be described thus: JC-1 mitochondrial potential readout, lung cancer cells – cell-based, A549, JC-1 fluorescence, basal, 24 h, 100 nL, profiling panel (AID 1138).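 Further: A549 lung adenocarcinoma cells under basal conditions with no added stimulus; test concentration not given here.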 The note with it: higher = more signal.
Another test deals with Lefty1. In words: Lefty1 protein binding to printed compounds – biochemical, small-molecule microarray, 635/667 nm fluorescence, primary screen (AID 1139). Particulars: fluorescence 635/667, higher = more signal.
The subject of test [8] is wheat germ agglutinin (Triticum aestivum), Alexa647-labelled. In words: Alexa647-WGA lectin binding to printed small molecules – biochemical, small-molecule microarray, 635/667 nm fluorescence, artefact control for SMM control-protein annotation, profiling panel (AID 1140).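 Further: score merges 667 nm feature emission with signal to noise over triplicate slides.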 The note with it: WGA-A647 binding, 635 nm fluorescence, higher = more signal.
For test [9], the target named is Luciferin 4-monooxygenase (Photinus pyralis) (UniProt P08659). In words: inhibition of purified Photinus pyralis luciferase – biochemical, luminescence, purified enzyme, 2006 set, primary screen (AID 1141).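 Further: cell-free assay with purified firefly luciferase at 100 ng per well in PBS; test concentration not given here.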 The note with it: purified firefly luciferase, SteadyGlo luminescence, 30 min; higher = more signal, called active from +8 up or from −8 down.
The test system of test [10] is Wnt5a (protein binding on small-molecule microarray). Nature of the test: small molecules binding Wnt5a protein – biophysical, small-molecule microarray, 635/667 nm fluorescence, primary screen (AID 1142).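 Further: fluorescence read at 667 nm with signal to noise per printed feature.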 Particulars: 635 nm fluorescence, higher = more signal.
A short description of test [11]: ATP-based viability of Huh7 replicon cells – cell-based, CellTiter-Glo luminescence, basal, 48 h, cytotoxicity control for HCV replication inhibitor project, primary screen (AID 1143).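 Further: Huh7 hepatoma cells carrying a hepatitis C replication reporter with no stimulus; test concentration not given here.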 Particulars: higher = more signal, called active from +8 up or from −8 down. (A replicon is a self-replicating genome or part of one, used to study replication in cells.)
A short description of test [12]: Pseudomonas biofilm growth suppression – PAO1 strain, BacTiter-Glo luminescence, LB-PBS, primary screen (AID 1144). The note with it: P. aeruginosa PAO1 biofilm, 12 h, higher = more signal.
Test [13] can be described thus: basal CRE-LacZ reporter activity in PC12 – cell-based, unstimulated, primary screen (AID 1145). Particulars: no forskolin, luminescence, 4.5 h, higher = more signal, called active from +8 up or from −8 down.
Test [14] can be described thus: forskolin-driven CRE-LacZ activity in PC12 – cell-based, CRE-LacZ reporter, forskolin-stimulated, primary screen (AID 1146).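 Further: PC12 cells with 6xCRE LacZ reporter stimulated by forskolin 10 µM; beta-galactosidase reporter signal reflecting CREB driven transcription.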 The note with it: luminescence, 4.5 h, higher = more signal, called active from +8 up or from −8 down.
The target in test [15] is Streptavidin (Streptomyces avidinii) (UniProt P22629). Nature of the test: compounds binding control protein streptavidin – biophysical, small-molecule microarray, 635/667 nm fluorescence, artefact control for SMM compound annotation, primary screen (AID 1147).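 Further: signal reflects streptavidin binding to arrayed compounds as a control protein.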 The note with it: higher = more signal.
The nature of test [16]: probe aInhba binding on compound microarray – biochemical, small-molecule microarray, 635/667 nm fluorescence, primary screen (AID 1148).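 Further: score merges 667nm spot fluorescence with signal-to-noise for antibody binding to printed compounds.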 The note with it: higher = more signal.
The target of test [17] is Torsin-1A (Homo sapiens) (UniProt O14656). In words: TOR1A wild-type binding on microarray – cell lysate, small-molecule microarray, lysate, 635/667 nm, primary screen (AID 1149). Particulars: COS7 hTOR1A-WT lysate, 635 nm fluorescence, higher = more signal.
Test [18] shares this target. In words: torsin A mutant lysate binding on microarrays – cell lysate, small-molecule microarray, COS7 lysate, 635/667 nm fluorescence, primary screen (AID 1150).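 Further: score pools 667 nm emission and signal to noise measuring lysate protein binding.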 Particulars: COS7 hTOR1A mutant lysate, 635 nm fluorescence, higher = more signal.
The test system of test [19] is Sonic hedgehog protein (Shh). Nature of the test: Sonic hedgehog microarray binding compounds – biochemical, small-molecule microarray, 635/667 nm fluorescence, primary screen (AID 1151).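 Further: Shh protein binding to compounds spotted on small-molecule microarray slides; score combines spot fluorescence intensity with signal-to-noise across triplicate slides.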 The note with it: 635 nm fluorescence, higher = more signal.

Sequence of Follistatin (Homo sapiens) (P19883 whole entry, looked up): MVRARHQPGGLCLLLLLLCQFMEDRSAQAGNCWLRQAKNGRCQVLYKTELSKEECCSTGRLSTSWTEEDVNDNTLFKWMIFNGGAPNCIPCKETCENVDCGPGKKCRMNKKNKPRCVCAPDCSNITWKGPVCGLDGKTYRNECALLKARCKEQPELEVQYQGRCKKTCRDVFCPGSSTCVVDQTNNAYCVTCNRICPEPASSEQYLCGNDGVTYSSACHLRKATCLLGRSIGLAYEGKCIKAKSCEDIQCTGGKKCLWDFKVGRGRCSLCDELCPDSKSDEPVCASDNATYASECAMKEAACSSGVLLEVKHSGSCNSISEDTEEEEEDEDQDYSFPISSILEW
Sequence of Fibroblast growth factor 2 (Homo sapiens) (P09038 whole entry, looked up): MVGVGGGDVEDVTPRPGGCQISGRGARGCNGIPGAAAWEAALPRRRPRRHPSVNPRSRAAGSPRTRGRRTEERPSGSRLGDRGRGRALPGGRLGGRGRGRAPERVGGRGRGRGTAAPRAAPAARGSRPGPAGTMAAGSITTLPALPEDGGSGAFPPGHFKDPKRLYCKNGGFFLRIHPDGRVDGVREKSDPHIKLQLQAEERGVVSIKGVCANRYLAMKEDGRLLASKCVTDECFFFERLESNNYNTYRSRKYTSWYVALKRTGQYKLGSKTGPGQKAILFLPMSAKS
Sequence of Luciferin 4-monooxygenase (Photinus pyralis) (P08659 whole entry, looked up): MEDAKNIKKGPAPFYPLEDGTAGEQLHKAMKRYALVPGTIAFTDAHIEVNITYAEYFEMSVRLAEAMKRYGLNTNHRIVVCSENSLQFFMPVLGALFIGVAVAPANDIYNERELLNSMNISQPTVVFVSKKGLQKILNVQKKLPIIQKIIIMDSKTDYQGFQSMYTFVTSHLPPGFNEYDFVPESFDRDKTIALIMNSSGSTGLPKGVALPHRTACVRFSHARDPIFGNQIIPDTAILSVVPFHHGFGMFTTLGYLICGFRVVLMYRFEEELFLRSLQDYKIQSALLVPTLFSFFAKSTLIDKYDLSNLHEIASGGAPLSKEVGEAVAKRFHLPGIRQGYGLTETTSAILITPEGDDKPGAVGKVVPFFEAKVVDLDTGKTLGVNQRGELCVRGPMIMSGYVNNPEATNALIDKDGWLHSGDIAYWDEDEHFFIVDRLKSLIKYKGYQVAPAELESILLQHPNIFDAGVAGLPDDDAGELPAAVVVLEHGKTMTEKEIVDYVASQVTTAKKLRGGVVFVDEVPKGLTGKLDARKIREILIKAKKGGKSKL
Sequence of Focal adhesion kinase 1 (Homo sapiens) (Q05397 whole entry, looked up): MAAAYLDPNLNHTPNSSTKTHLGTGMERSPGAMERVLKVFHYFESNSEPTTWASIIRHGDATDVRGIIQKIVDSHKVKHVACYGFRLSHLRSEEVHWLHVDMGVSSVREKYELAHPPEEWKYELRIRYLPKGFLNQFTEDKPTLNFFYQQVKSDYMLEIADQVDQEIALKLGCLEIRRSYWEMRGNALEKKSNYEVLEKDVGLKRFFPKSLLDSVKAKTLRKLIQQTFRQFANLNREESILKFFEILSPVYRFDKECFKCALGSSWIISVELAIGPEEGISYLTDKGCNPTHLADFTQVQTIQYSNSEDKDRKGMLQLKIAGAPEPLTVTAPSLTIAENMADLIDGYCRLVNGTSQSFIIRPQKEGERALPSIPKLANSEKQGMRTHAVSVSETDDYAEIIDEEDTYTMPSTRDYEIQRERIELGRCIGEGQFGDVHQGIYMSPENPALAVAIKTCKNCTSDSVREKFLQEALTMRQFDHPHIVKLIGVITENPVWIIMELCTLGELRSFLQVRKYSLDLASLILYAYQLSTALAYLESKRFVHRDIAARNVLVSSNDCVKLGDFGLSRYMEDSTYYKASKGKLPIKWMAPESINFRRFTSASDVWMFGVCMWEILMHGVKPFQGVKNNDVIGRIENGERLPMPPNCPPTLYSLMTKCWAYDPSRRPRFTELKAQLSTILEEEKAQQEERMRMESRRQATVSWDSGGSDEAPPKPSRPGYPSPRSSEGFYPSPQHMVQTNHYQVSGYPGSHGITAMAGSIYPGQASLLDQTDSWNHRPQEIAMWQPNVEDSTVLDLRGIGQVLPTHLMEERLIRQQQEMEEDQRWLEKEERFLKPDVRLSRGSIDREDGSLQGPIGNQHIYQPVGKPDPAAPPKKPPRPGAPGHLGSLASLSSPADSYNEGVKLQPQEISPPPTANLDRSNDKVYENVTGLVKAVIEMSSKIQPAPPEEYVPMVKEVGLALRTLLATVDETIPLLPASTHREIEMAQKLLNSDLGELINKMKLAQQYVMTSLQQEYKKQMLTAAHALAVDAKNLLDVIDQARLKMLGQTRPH
Sequence of Streptavidin (Streptomyces avidinii) (P22629 whole entry, looked up): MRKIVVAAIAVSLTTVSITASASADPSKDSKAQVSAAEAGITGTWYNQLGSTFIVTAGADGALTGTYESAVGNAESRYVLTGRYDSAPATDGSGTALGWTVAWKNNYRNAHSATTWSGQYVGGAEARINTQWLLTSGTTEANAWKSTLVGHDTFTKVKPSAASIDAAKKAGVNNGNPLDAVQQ
Sequence of Torsin-1A (Homo sapiens) (O14656 whole entry, looked up): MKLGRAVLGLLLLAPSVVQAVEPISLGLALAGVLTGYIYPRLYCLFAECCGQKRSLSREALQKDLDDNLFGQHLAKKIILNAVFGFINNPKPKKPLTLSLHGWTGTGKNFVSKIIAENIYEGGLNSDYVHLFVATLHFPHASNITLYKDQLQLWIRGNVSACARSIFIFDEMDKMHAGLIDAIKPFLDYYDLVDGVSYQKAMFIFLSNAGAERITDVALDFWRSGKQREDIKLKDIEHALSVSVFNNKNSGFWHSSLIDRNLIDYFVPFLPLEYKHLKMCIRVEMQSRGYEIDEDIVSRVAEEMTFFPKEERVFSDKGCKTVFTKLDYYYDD

Turning to `COC(=O)[C@@]1(Cc2ccc(F)cc2)[C@H]2c3cc(C(=O)N4CCCC4)n(Cc4ccc(OC(F)(F)F)cc4)c3C[C@H]2CN1C(=O)c1ccccc1`, the composite z-score in test [1] was -0.509; in test [2], 1.05; in [3] it was 0.415; in test [4], -0.276; in [5], -0.752; in [6] it was -0.685. The composite z-score is -1.69 in the test on Lefty1; 0.135 in test [8]; -0.0554 in [10]; -0.203 in test [15]; 0.0306 in test [16]; -0.0112 with Torsin-1A (Homo sapiens) [17]. Moreover, the composite z-score was 0.395 with Torsin-1A (Homo sapiens) [18] and -1.02 in [19]. The z-score in [7] was 0.559; in test [9], 1.38 (inactive); in test [11] it was -0.0066 (inactive); in test [12], -0.679 (inactive); in test [13], -0.185 (inactive); in [14] it was 0.137 (inactive).

Take `COC(=O)[C@@]1(Cc2ccc(F)cc2)[C@H]2c3cc(C(=O)N4CCCC4)n(Cc4ccc(C(F)(F)F)nc4)c3C[C@H]2CN1C(=O)c1ccccc1`: the composite z-score in test [1] is 1.2; in test [2], 1.19; in test [3], 1.16; in [4], 1.01; in [5] it was 1.38; in test [6] it was -0.71. Besides, the composite z-score is -0.13 in the test on Lefty1; 1.06 in test [8]; 0.406 in test [10]; 1.99 in [15]; -0.025 in test [16]; 1.45 with Torsin-1A (Homo sapiens) [17]. Further, the composite z-score was 1.14 in the test with Torsin-1A (Homo sapiens) [18] and -0.388 in test [19]. Also, the z-score in test [7] was 1.3; in [9], 3.14 (inactive); in test [11], -2.55 (inactive); in test [12], 0.193 (inactive); in [13], 0.197 (inactive); in [14] it was -0.388 (inactive).

Turning to `C=C(C)C1CN([C@H](CO)c2ccccc2)C(=O)/C1=C\c1ccccc1` (stereo not given in full), the composite z-score was -0.288 in test [1]; 0.145 in test [2]; -0.234 in test [3]; 0.237 in [4]; 0.803 in [5]; 1.14 in test [6]. Also, the composite z-score in the test with Lefty1 was -0.0605; in [8] it was 0.726; in [10], -0.0623; in test [15] it was -0.0971; in test [16] it was -0.0719; in the test with Torsin-1A (Homo sapiens) [17], 0.0321. The composite z-score is 0.343 in the test with Torsin-1A (Homo sapiens) [18] and 0.633 in test [19]. For the same molecule, the z-score in [7] is -1.06; in test [9], 0.264 (inactive); in test [11], -4.75 (inactive); in test [12], 1.3 (inactive); in test [13], 2.04 (inactive); in [14], -0.391 (inactive).

Consider `O=C(c1ccccc1)N1Cc2ccccc2C[C@@]2(N=C(c3ccc(OCCCO)cc3)O[C@H]2c2ccccc2)C1=O`, for which the composite z-score was determined as 1.89 in [1]; 1.21 in test [2]; 1.18 in test [3]; 0.826 in [4]; 1.44 in test [5]; 1.44 in [6]. Moreover, the composite z-score with Lefty1 is 0.984; in test [8], -0.17; in test [10], 1.27; in test [15], 0.491; in test [16], 0.0658; with Torsin-1A (Homo sapiens) [17] it was 0.881. Further, the composite z-score in the test with Torsin-1A (Homo sapiens) [18] is 1.06; in test [19], 2.19. Further, the z-score is -1.85 in test [7]; -1.29 (inactive) in test [9]; -4.73 (inactive) in [11]; -0.191 (inactive) in [12]; 0.904 (inactive) in test [13]; -1.12 (inactive) in [14].

In the case of `COCCOC(=O)N1C(=O)[C@@]2(c3cc(C#CCC(C(=O)OC)C(=O)OC)ccc31)[C@H](C(N)=O)[C@H]1C(=O)O[C@H](c3ccccc3)[C@H](c3ccccc3)N1[C@@H]2c1ccccc1OCCO`, the composite z-score in test [1] was found to be 0.737; in test [2], 1.09; in [3], 0.225; in test [4], 0.927; in test [5], 1.32; in test [6], 1.57. Also, the composite z-score with Lefty1 is 1.26; in test [8], 0.556; in test [10] it was -0.0211; in [15], 1.09; in test [16] it was -0.0259; in the test with Torsin-1A (Homo sapiens) [17], 0.0139. The composite z-score stood at 0.212 with Torsin-1A (Homo sapiens) [18] and 1.9 in test [19]. The z-score was -0.116 in test [7]; -0.617 (inactive) in test [9]; -6.46 (inactive) in [11]; -2.59 (inactive) in test [12]; -1.84 (inactive) in test [13]; -2.42 (inactive) in test [14].
